In ChEMBL document CHEMBL3988442, “University of Dundee, Small-Polar-MMV Screening Library” (2021) one finds Percent Effect data, which are given here for 20 compounds.

Assay [1] deals with T1, Aspartate--tRNA(Asp/Asn) ligase (Mycobacterium tuberculosis (strain ATCC 25618 / H37Rv)) (UniProt P9WFW3).
T1 sequence (whole entry): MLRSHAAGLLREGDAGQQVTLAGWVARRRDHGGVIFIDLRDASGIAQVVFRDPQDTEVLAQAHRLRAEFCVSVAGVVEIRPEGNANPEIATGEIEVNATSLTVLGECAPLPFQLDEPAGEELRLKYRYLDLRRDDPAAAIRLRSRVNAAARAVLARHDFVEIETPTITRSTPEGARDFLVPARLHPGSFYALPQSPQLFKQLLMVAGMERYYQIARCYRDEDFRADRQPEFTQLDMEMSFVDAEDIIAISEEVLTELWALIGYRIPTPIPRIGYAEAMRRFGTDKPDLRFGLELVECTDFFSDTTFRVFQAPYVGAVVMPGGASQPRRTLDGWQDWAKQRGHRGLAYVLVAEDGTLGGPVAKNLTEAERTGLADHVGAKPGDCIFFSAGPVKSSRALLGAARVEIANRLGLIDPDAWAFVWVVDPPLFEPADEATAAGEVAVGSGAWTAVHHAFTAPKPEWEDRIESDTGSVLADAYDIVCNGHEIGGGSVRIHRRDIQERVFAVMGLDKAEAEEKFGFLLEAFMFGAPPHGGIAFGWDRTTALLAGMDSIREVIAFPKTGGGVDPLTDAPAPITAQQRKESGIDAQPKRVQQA
Put plainly: Assay for Asp RNA synthetase-1 from Mycobacterium tuberculosis. It is filed as functional. The arrangement: scale not given: direction of the effect not stated beside the values. The following applies: 30 µM.

Assay [2] has as its target Shiga toxin 2 (Escherichia coli O157:H7) (UniProt P09385+P09386). Put plainly: E. coli 0.157:H7 Shiga Toxin SOP - stx2 screening assay. The format is functional. Further details: scale not given: direction of the effect not stated beside the values. The note with it: 30 µM.

SMILES strings stand for the structures.

With `CC1CCN(S(=O)(=O)c2cccn(CC(=O)N3CCOCC3)c2=O)CC1`, the Percent Effect in assay [1] is -4.3%; in assay [2], -33%.
In the same order, the values of `CN(Cc1nc(N)c2ccccc2n1)CC1CCCN1c1cccnn1` (stereo not given) are 4.61% and 24.7%.
For `Cc1scc(C(=O)N2CCC3(CCCN(C)C3=O)C2)c1-c1ccccc1` (stereo not given), in that order: 2.02% and 8.94%.
For `CNc1cc(N2CCCC2CNCc2ccccn2)ncn1` (stereo not given), in that order: 1.56% and -35.2%.
`COc1ccccc1CC(=O)N1CCC(NCc2c[nH]nc2C)CC1`: the Percent Effect is 4.54% in assay [1] and 17.4% in assay [2].
Consider `Cc1cccc2[nH]c(C3CCN(C(=O)c4ccnn4C)CC3)nc12`, for which the Percent Effect in assay [1] was -0.0892%; in assay [2], -69.6%.
In the same order, the values of `CC(Cn1ccnc1)NC(=O)C1(c2ccc(F)cc2)CC1` (stereo not given) are -1.46% and 2.06%.
In the same order, the values of `Cc1nc(C)n(CC2CCCN2CC(=O)Nc2cc(C(C)C)no2)n1` (stereo not given) are 3.17% and 27.8%.
For `CC(c1cccc(S(N)(=O)=O)c1)N(C)CCOc1ccccc1` (stereo not given), in that order: 0.185% and -29.3%.
With `CCCc1nnsc1C(=O)NCC1CCN(S(C)(=O)=O)CC1`, the figures for the Percent Effect in assay [1] and in assay [2] were -7.1% and -1.41%, respectively.
In the same order, the values of `CSc1ccc(C(CNC(=O)C2CC2)N2CCc3sccc3C2)cc1` (stereo not given) are -0.15% and 11.2%.
Take `O=C(NCCc1ccn(-c2ccccc2)n1)N1CCC1`: the values for the Percent Effect in assay [1] and in assay [2] were 1.53% and -11.7%, respectively.
Consider `O=C(NCC1CC1)N1CCN(Cc2ccc3c(c2)OCCO3)CC1`, for which the figures for the Percent Effect in assay [1] and in assay [2] were 0.365% and 16.2%, respectively.
On to `CN(Cc1cnccn1)C(=O)c1ccnc(OC2CCC2)c1`, for which the Percent Effect in assay [1] was 3.71%; in assay [2], -6.19%.
For `CC(C)C(C(=O)N1CCN(Cc2ccncc2)CC1)n1cncn1` (stereo not given), in that order: 7.46% and -21.4%.
For `Cc1nn(C)c2c(=O)n(CC(=O)Nc3cc(Cl)cc(Cl)c3)nnc12`, in that order: -7.23% and -36.8%.
For `O=C(CCc1cc2n(n1)CCN(Cc1ncc[nH]1)C2)N1CCCC1`, in that order: -0.827% and -2%.
With `Cc1[nH]ccc1C(=O)N1CCCC(c2nccn2Cc2cscn2)C1` (stereo not given), the Percent Effect in assay [1] was -2.28%; in assay [2], 4.58%.
For `CN(C)C(=O)N1CCN(Cc2ccccc2)[C@@H]2CS(=O)(=O)C[C@@H]21`, in that order: 0.569% and -3.78%.
For `c1cncc(-c2nccc(CN3CCCC3)n2)c1`, in that order: 2.87% and -20.7%.
